According to PubChem BioAssay:
Where “and” joins values, the source holds several entries; their conditions need not be identical. Equal values may be shown once. Calls of active or inactive are those of the source.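 How the source made its calls, unless noted: active means thallium flux through the channel raised or lowered by more than 3 SD from vehicle-only wells, actives on both sides; inactive means the rest.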

Key:
[1] = Wnt pathway potentiators raising nuclear beta-catenin – imaging, WNT3A-conditioned medium, mouse C2C12, NPC library, primary screen (AID 1117326; in the data active means nuclear beta-catenin stimulation mostly above about 4.2%, no sharp cut-off; inactive means mostly below about 10%); conditions: stronger effect = higher value
[2] = stimulators of insulin release from INS-1E, primary screen, cell-based, 5 mM glucose, NPC library (AID 1117329;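 active means compound raises insulin release from rat beta cells at 5 mM glucose, no numeric limit stated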); conditions: rat INS-1E insulin secretion, at 10 µM, stronger effect = higher value
[3] = growth inhibition of GSK3B-pretreated HCT116 cells – cell-based, CellTiter-Glo, 0.2 to 20 µM (AID 1117336;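 active means compounds lowering colon cancer cell viability after pretreatment blocking the GSK3B kinase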); conditions: HCT116 viability after GSK3B inhibitor, at 20 µM, stronger effect = higher value
[4] = inhibition of endothelial tube formation, primary screen, imaging, VEGF stimulated, CD31 staining, tube area, NPC library (AID 1117340;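 active means compound that reduces growth-factor-driven endothelial tube area in a mixed cell culture, no cutoff stated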); conditions: VEGF-stimulated ADSC/ECFC co-culture, at 10 µM, stronger effect = higher value
[5] = GLP1 release stimulators, primary, NCI-H716, NPC library (AID 1117341;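 active means compound raises GLP1 secretion from the human gut endocrine cells, with no numeric limit stated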); conditions: NCI-H716 cells, at 10 µM, stronger effect = higher value
[6] = HCT116 colon cancer cell growth inhibition, primary screen, CellTiter-Glo luminescence, NPC library (AID 1117342;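 active means compounds that lower survival of HCT116 colon cancer cells in the luminescence readout, no numeric limit stated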); conditions: at 20 µM (top of the series)
[7] = reduced SW480 viability measured with CellTiter-Glo, NPC library, primary (AID 1117343;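 active means compounds that lower viability of the colon cancer cells in the luminescence readout, with no numeric limit stated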); conditions: CellTiter-Glo luminescence; at 20 µM (top of the series)
[8] = NPC library primary testing for decreased DLD-1 cell viability via CellTiter-Glo (AID 1117346;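 active means compounds that lower survival of DLD-1 colon cancer cells in the luminescence readout, no cutoff given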); conditions: DLD-1 viability, CellTiter-Glo luminescence; at 20 µM (top of the series)
[9] = biological target: 6-phosphogluconate dehydrogenase, decarboxylating (Homo sapiens) (UniProt P52209); assay: inhibition of human phosphogluconate dehydrogenase – biochemical, recombinant enzyme, NADPH absorbance, primary screen (AID 1159550;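 active means at least 20% inhibition of 6-phosphogluconate dehydrogenase activity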); conditions: recombinant 6PGD, NADPH absorbance 341 nm; at 10 µM; stronger effect = higher value
Sequence of 6-phosphogluconate dehydrogenase, decarboxylating (Homo sapiens) (P52209 whole entry, looked up): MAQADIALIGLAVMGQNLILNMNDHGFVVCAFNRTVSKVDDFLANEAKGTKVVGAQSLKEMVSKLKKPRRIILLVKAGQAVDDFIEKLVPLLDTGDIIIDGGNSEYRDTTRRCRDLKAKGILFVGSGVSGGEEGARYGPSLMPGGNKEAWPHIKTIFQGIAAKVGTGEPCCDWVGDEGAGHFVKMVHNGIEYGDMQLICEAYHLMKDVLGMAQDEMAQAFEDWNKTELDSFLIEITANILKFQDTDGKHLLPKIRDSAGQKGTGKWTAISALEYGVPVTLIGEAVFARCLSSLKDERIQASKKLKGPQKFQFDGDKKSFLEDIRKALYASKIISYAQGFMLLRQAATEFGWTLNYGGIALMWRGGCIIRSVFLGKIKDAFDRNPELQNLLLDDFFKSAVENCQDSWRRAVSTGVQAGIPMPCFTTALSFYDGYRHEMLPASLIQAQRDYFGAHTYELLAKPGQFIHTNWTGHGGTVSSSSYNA

[10] = modulation of C. elegans fzo-1 (AID 1259413; call rule not given here;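 further: fzo-1 mutant C. elegans worms in liquid wells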); conditions: C. elegans fzo-1 modulator screen, mean read-out; stronger effect = higher value
[11] = EMT-state selective cytotoxicity in co-culture – imaging, PC-3E GFP, TEM4-18 mCherry, primary screen (AID 1345086;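 active means compounds killing one labelled cell type while sparing the other, by normalised counts and ratio limits, not self-fluorescent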;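 on all read-outs here: cells exposed to compound for 72 h before imaging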;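 on red/green cell ratio (normalised): normalised mesenchymal count divided by normalised epithelial count so high means epithelial killing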); conditions: PC-3E GFP / TEM4-18 mCherry co-culture, imaging cell counts, at 1 µM; for red/green cell ratio (normalised): actives lie on both sides, counts scaled to control wells, 1 = unselective
[12] = viability loss with induced miR-34 in A549 – imaging, A549 dox-inducible miR-34, nuclei and caspase counts, primary screen (AID 1347080;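 active means compounds whose cell count with miR-34 switched on is under 0.7 times the count with it off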); conditions: A549 miR-34 inducible, Hoechst nuclei count, 48 h
[13] = MELAS cybrid and Rieske KO viability enhancers – cell-based, MELAS cybrids, Rieske KO mouse fibroblasts, CellTiter-Glo, primary screen (AID 1508586;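 active means mean z-score across replicates of 1.96 or higher in either the MELAS or the Rieske mutant cell line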;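 further: z relative to plate mean and SD of compound and empty wells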); conditions: low glucose
[14] = biological target: NAD(+) hydrolase SARM1 (Homo sapiens) (UniProt Q6SZW1); assay: blocking NAD cleavage by SARM1 SAM-TIR – cell lysate, NAD-Glo luminescence (AID 1508614;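 active means compound whose remaining NAD level is above about 45 nM, limit read from the data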); conditions: SAM-TIR HEK293T lysate NADase, at 1 µM, stronger effect = higher value
Sequence of NAD(+) hydrolase SARM1 (Homo sapiens) (Q6SZW1 whole entry, looked up, the tested form may be a part): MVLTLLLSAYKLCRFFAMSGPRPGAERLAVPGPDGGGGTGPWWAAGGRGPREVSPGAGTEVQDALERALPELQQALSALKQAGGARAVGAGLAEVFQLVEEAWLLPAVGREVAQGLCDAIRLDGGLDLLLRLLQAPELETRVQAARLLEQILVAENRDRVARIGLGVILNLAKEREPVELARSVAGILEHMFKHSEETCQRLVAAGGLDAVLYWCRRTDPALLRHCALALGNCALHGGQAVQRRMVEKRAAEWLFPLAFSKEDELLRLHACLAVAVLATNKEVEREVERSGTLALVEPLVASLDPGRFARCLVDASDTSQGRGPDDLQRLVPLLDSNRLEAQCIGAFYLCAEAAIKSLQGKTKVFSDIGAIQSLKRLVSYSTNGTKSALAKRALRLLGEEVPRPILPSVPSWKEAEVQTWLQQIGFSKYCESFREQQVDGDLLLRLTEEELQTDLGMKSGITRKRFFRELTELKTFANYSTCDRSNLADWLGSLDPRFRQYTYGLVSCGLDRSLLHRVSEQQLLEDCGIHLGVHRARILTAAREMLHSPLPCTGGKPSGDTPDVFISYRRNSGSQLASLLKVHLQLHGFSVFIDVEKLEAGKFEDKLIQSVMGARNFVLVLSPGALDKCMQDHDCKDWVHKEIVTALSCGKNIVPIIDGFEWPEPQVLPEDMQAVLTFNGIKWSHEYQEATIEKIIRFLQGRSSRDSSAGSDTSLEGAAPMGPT

[15] = biological target: Mitogen-activated protein kinase 7 (Homo sapiens) (UniProt Q13164); assay: Gal4-ERK5 driven luciferase induction – cell-based, HTS, primary screen (AID 1508626;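 active means luciferase signal above three times the same-plate solvent-only control wells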;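 further: luciferase driven by Gal4-ERK5 fusion binding five Gal4 sites before minimal TATA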); conditions: HeLa Gal4-ERK5 transactivation, 18 h, at 5 µM, stronger effect = higher value
Sequence of Mitogen-activated protein kinase 7 (Homo sapiens) (Q13164 whole entry, looked up, the tested form may be a part): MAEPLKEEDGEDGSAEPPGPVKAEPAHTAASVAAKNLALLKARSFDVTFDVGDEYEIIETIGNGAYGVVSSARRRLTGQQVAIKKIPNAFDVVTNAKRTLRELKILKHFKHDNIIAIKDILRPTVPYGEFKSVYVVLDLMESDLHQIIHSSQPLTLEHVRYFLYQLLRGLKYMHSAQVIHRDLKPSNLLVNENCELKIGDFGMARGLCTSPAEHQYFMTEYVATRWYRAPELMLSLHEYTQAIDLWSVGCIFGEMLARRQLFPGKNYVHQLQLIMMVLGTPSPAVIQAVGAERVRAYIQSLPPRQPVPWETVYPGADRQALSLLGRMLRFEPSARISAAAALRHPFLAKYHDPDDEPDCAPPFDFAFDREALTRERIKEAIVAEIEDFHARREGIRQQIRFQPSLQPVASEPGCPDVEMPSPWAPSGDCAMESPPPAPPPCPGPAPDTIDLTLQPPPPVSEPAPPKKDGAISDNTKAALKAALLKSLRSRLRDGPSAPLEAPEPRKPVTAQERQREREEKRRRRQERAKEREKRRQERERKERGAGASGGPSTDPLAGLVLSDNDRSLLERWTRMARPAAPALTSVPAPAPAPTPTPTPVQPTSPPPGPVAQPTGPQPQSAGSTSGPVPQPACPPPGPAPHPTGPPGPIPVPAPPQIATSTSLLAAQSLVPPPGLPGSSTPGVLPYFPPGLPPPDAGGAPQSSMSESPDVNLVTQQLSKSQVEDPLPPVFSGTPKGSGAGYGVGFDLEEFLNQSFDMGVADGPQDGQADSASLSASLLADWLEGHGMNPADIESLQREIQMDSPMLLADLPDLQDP

[16] = growth inhibition, single agents and combos, ICB984, cell-based, cisplatin or BGB combos, synergistic combos for chromothripsis tumors (AID 1671451; call rule not given here;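 further: cells exposed for 96 hours before readout; 0% = vehicle DMSO and 100% = killing by high DMSO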); conditions: ICB984 medulloblastoma cells, drug combinations, stronger effect = higher value
F380Y = assay: BK channel mutant inhibitors and activators – cell-based, U2OS BacMam, thallium flux, beta subunits, selectivity assay, profiling panel (AID 1259406); conditions: U2OS BacMam BK variants, at 30 µM;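 further: initial slope of Thallos dye fluorescence rise after thallium is added; log ratio against the mean of 0.3% DMSO vehicle wells on the same plate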
F380Y/beta1 = assay: as above; conditions: U2OS BacMam BK variants, at 30 µM
F380Y/beta2Delta = assay: as above; conditions: U2OS BacMam BK variants, at 30 µM
[17] = measured here: epithelial PC-3E GFP cell survival
[18] = measured here: mesenchymal TEM4-18 mCherry cell survival
[19] = MELAS cybrid survival, CellTiter-Glo 48 h, stronger effect = higher value
[20] = Rieske KO mouse fibroblast survival, CellTiter-Glo 72 h
[21] = measured here: 5 uM single agent, at 5 µM

COc1c(N2CCNC(C)C2)c(F)cc2c(=O)c(C(=O)O)cn(C3CC3)c12 (configuration not stated)
1.12 and 1.14: normalised cell number [11, 17]
-26.5% and -51.5%: inhibition ([16]; cisplatin combo, at 5 µM)
10600 and 11400 and 9660: cell count ([12]; measured here: total cells with miR-34 induction, stronger effect = lower value)
-11.2% and -13.7%: inhibition ([16]; BGB IC40 combo, at 0.005 µM)
-12.4% and -7.73%: inhibition ([16]; cisplatin combo, at 0.5 µM)
-2.69% and -3.52%: inhibition [16, 21]
2.5%: nuclear beta-catenin stimulation ([1]; stimulation, at 2 µM)
inactive: nuclear beta-catenin stimulation ([1]; at 10 µM) 0.7% | insulin secretion stimulation [2] -1.15% | viability decrease [3] 6.2% | tube area decrease [4] -12.3% | GLP1 secretion stimulation [5] -2.4% | inhibition of viability [6] 25.9% | viability decrease (inhibition) [7] -16.2% | viability decrease (inhibition) [8] -9.8% | inhibition [9] -4.88% | mean signal [10] 254 | red/green cell ratio (normalised) [11] 0.98 and 0.92 | fold change ([12]; stronger effect = lower value, cell number ratio, induced over uninduced) 0.968 and 0.875 | z-score [13, 19] 0.506 and 0.393 | remaining NAD [14] 10 nM | luciferase signal [15] 72 AU | inhibition ([16]; at 0.5 µM) -18.4% and -24.4% | log fold change Tl+ flux (F380Y) -0.00177 | log fold change Tl+ flux (F380Y/beta1) -0.0535 | log fold change Tl+ flux (F380Y/beta2Delta) -0.045
6.38% and 0.318%: inhibition ([16]; BGB IC20 combo, at 0.005 µM)
-11.7% and 20.2%: inhibition ([16]; BGB IC40 combo, at 0.05 µM)
-15.7% and 18%: inhibition ([16]; cisplatin combo, at 0.05 µM)
10900 and 13100 and 11000: cell count ([12]; measured here: total cells without miR-34 induction)
-0.687 and -0.598: z-score [13, 20]
1.11 and 1.05: normalised cell number [11, 18]
1.74 and 1.47 and 1.16: fold change ([12]; measured here: relative caspase fold change +Dox/-Dox)

CN=C(NC#N)NCCSCc1nc[nH]c1C
-1.1%: nuclear beta-catenin stimulation ([1]; stimulation, at 2 µM)
1.05: normalised cell number [11, 18]
-0.116 and -0.0466 and 0.0997: z-score [13, 20]
1.01: normalised cell number [11, 17]
inactive: nuclear beta-catenin stimulation ([1]; at 10 µM) 0.2% | insulin secretion stimulation [2] 1.3% | viability decrease [3] 10.8% | tube area decrease [4] -5.8% | GLP1 secretion stimulation [5] -0.3% | inhibition of viability [6] 8.17% | viability decrease (inhibition) [7] 36.9% | viability decrease (inhibition) [8] 1.2% | inhibition [9] -10.7% | mean signal [10] 239 | red/green cell ratio (normalised) [11] 1.04 | z-score [13, 19] -0.132 and 0.533 and -0.0775 | remaining NAD [14] 10 nM | luciferase signal [15] 44 AU | log fold change Tl+ flux (F380Y) 0.0123 | log fold change Tl+ flux (F380Y/beta1) 0.0381 | log fold change Tl+ flux (F380Y/beta2Delta) -0.0232

CCCCNc1cc(C(=O)O)cc(S(N)(=O)=O)c1Oc1ccccc1
1.1: normalised cell number [11, 17]
1.05: normalised cell number [11, 18]
-0.392 and -0.0528 and -1.25: z-score [13, 20]
-0.1%: nuclear beta-catenin stimulation ([1]; stimulation, at 2 µM)
inactive: nuclear beta-catenin stimulation ([1]; at 10 µM) 0.1% | insulin secretion stimulation [2] -0.7% | viability decrease [3] -57% | tube area decrease [4] 3.7% | GLP1 secretion stimulation [5] -2.2% | inhibition of viability [6] 2.63% | viability decrease (inhibition) [7] 2.4% | viability decrease (inhibition) [8] -4.2% | inhibition [9] 0% | mean signal [10] 228 | red/green cell ratio (normalised) [11] 0.96 | z-score [13, 19] -0.34 and 0.797 and -0.227 | remaining NAD [14] 10 nM | luciferase signal [15] 32 AU | log fold change Tl+ flux (F380Y) 0.0239 | log fold change Tl+ flux (F380Y/beta1) -0.0436 | log fold change Tl+ flux (F380Y/beta2Delta) -0.0452

CC1=NS(=O)(=O)c2cc(Cl)ccc2N1
active: viability decrease (inhibition) [7] 8.5%
2.4%: nuclear beta-catenin stimulation ([1]; stimulation, at 2 µM)
0.049 and -0.314: z-score [13, 20]
0.96: normalised cell number [11, 17]
inactive: nuclear beta-catenin stimulation ([1]; at 10 µM) 0.5% | insulin secretion stimulation [2] 1.9% | viability decrease [3] 2.4% | tube area decrease [4] 0.4% | GLP1 secretion stimulation [5] 0.6% | inhibition of viability [6] 26.2% | viability decrease (inhibition) [8] 1.1% | inhibition [9] 4.77% | mean signal [10] 242 | red/green cell ratio (normalised) [11] 1.18 | z-score [13, 19] -0.405 and -0.0836 | remaining NAD [14] 10 nM | luciferase signal [15] 68 AU | log fold change Tl+ flux (F380Y) -0.0365 | log fold change Tl+ flux (F380Y/beta1) -0.0354 | log fold change Tl+ flux (F380Y/beta2Delta) 0.0204
1.14: normalised cell number [11, 18]

CC(C)Cc1ccc(C(C)C(=O)O)cc1 (configuration not stated)
1.11: normalised cell number [11, 17] | normalised cell number [11, 18]
-0.22 and -1.3: z-score [13, 20]
inactive: nuclear beta-catenin stimulation ([1]; at 10 µM) 0.3% | insulin secretion stimulation [2] -2.6% | viability decrease [3] -2.1% | tube area decrease [4] 0.9% | GLP1 secretion stimulation [5] 0.1% | inhibition of viability [6] -7.8% | viability decrease (inhibition) [7] 21.6% | viability decrease (inhibition) [8] 16.6% | inhibition [9] -4.32% | mean signal [10] 242 | red/green cell ratio (normalised) [11] 1 | z-score [13, 19] 0.0693 and -0.542 | remaining NAD [14] 10 nM | luciferase signal [15] 24 AU | log fold change Tl+ flux (F380Y) 0.0419 | log fold change Tl+ flux (F380Y/beta1) -0.0217 | log fold change Tl+ flux (F380Y/beta2Delta) 0.0321
1.7%: nuclear beta-catenin stimulation ([1]; stimulation, at 2 µM)

COc1ccccc1OCCNCC(O)COc1cccc2[nH]c3ccccc3c12 (configuration not stated)
1.02 and 1.07: normalised cell number [11, 17]
2%: nuclear beta-catenin stimulation ([1]; stimulation, at 2 µM)
-0.463 and 1.15 and -0.0666: z-score [13, 20]
inactive: nuclear beta-catenin stimulation ([1]; at 10 µM) 10.7% | insulin secretion stimulation [2] 1.9% | viability decrease [3] 7.2% | GLP1 secretion stimulation [5] 11.2% | inhibition [9] 6.21% | mean signal [10] 201 | red/green cell ratio (normalised) [11] 1.11 and 0.93 | z-score [13, 19] -0.281 and 0.201 and -0.32 | remaining NAD [14] 14 nM and 10 nM | luciferase signal [15] 340 AU | log fold change Tl+ flux (F380Y) -0.0291
1.13 and 1: normalised cell number [11, 18]
active: tube area decrease [4] 60.9% | inhibition of viability [6] 83.7% | viability decrease (inhibition) [7] 112% | viability decrease (inhibition) [8] 90.5% | log fold change Tl+ flux (F380Y/beta1) 0.26 | log fold change Tl+ flux (F380Y/beta2Delta) -0.29

CC(=O)OCC(CCn1cnc2cnc(N)nc21)COC(C)=O
-6.07%: inhibition ([16]; BGB IC40 combo, at 0.005 µM)
1.14: normalised cell number [11, 18]
inactive: nuclear beta-catenin stimulation ([1]; at 10 µM) 0.9% | insulin secretion stimulation [2] 0.7% | viability decrease [3] -11.8% | tube area decrease [4] -3.2% | GLP1 secretion stimulation [5] 0.4% | inhibition of viability [6] -2.1% | viability decrease (inhibition) [7] 15.5% | viability decrease (inhibition) [8] -9.1% | inhibition [9] -8.38% | mean signal [10] 292 | red/green cell ratio (normalised) [11] 0.92 | z-score [13, 19] -0.188 and -0.285 and 0.439 | remaining NAD [14] 10 nM | luciferase signal [15] 160 AU | inhibition ([16]; at 0.5 µM) -31.4% | log fold change Tl+ flux (F380Y) 0.0311 | log fold change Tl+ flux (F380Y/beta1) 0.035 | log fold change Tl+ flux (F380Y/beta2Delta) -0.0244
-37.3%: inhibition ([16]; cisplatin combo, at 0.5 µM)
1.9%: inhibition ([16]; BGB IC20 combo, at 0.005 µM)
2.8%: nuclear beta-catenin stimulation ([1]; stimulation, at 2 µM)
-17.8%: inhibition ([16]; cisplatin combo, at 0.05 µM)
-14.6%: inhibition ([16]; BGB IC40 combo, at 0.05 µM)
1.23: normalised cell number [11, 17]
-37.5%: inhibition ([16]; cisplatin combo, at 5 µM)
-40.1%: inhibition [16, 21]
-0.751 and -0.17 and -0.227: z-score [13, 20]
